Consider 4 compounds from PubChem BioAssay (NCI).

About 83,000 compounds went through this panel and 20% of them were active in at least one assay; those are over-represented in the sample as a whole.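 For each line, cells grew in 96-well plates with the test compound present at a single concentration for 48 hours.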 Values without a mark were called inactive. Active and inactive are the calls of the source. How the source made its calls: active means growth percent below 10; inactive means the rest.

The assay has as its system HL-60(TB) leukemia. The assay can be described thus: NCI-60 one-dose screen, 48 h (100 = growth as untreated, 0 = no growth, -100 = all killed). To be noted: 10 µM unless noted.
On to `CC1=C(NCCN2CCCC2)C(=O)c2c(OCc3cccc(Cl)c3)cccc2C1=O`, for which the growth is 94.1%.

As to `COc1cc(/C=C2\CCCC3=C2NC(N)=NC3c2cc(OC)c(OC)c(OC)c2)cc(OC)c1OC` (centres undefined), the growth is -7.5% (active).

As to `COc1ccc(-n2c(-c3ccc(NC(=O)CCCl)cc3)nnc2-c2cc(OC)c(OC)c(OC)c2)cc1`, the growth was -12.6% (active).

On to `C=C1C(=O)O[C@H]2[C@H]1CC/C(COC(=O)c1c[nH]c3ccccc13)=C\CC[C@@]1(C)O[C@@H]21`, for which the growth was -25.9% (active).
